Structures can show the parent of a compound that is named as a salt.
Assays:
Settings in all cases: 20 µM; incubation time: 27 h, anaerobic, 37 °C;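 for the amine columns active = adjusted P below 0.05 in both replicates with a change the same way and a mean fold change under 0.8 or over 1.25; inactive = the rest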
[1] = tested on: Clostridium sporogenes DSM 1664; experiment: growth (OD595) fold change vs plate DMSO controls (fold change (ratio)); higher = more growth
In short: (§1)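 Absorbance at 595 nm was read after shaking the anaerobic mGAM cultures, which had grown in 96-well plates for 27 h at 37 °C. After blank subtraction and background correction against 20 µM compound solutions in water, a calibration factor of 5 gave OD values. Growth is the fold change against the median of the plate's DMSO controls. Values are the mean of 2 biological replicates, with fold changes above 1.5 set to NA.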

Escherichia coli IAI1 [2] = experiment: as above
In short: as §1

[3] = tested on: Klebsiella aerogenes DSM 30053; experiment: as above
In short: as §1

[4] = tested on: Ruminococcus gnavus DSM 108212; experiment: as above
In short: as §1

[5] = tested on: Klebsiella aerogenes DSM 30053; experiment: fold change of Histamine concentration vs plate DMSO controls (fold change (ratio)); higher = more amine produced, active = hit call of the paper (significant change in both replicates, either direction)
In short: (§2)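 Anaerobic mGAM cultures of four gut bacterial strains were grown at 37 °C for 27 h in 80 µL wells, starting at OD 0.1 before 1:1 dilution. Compounds were at 20 µM final (sweeteners 50 µM). Whole cultures were extracted with cold acetonitrile/methanol containing 0.1% formic acid and centrifuged. Amines were quantified by LC–triple-quadrupole MS (dynamic MRM) against external calibration curves and drift-corrected within batch. Each value is the fold change versus plate DMSO controls, averaged over 2 biological replicates.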

[6] = tested on: Clostridium sporogenes DSM 1664; experiment: fold change of Tryptamine concentration vs plate DMSO controls (fold change (ratio)); higher = more amine produced, active = hit call of the paper (significant change in both replicates, either direction)
In short: as §2

[7] = tested on: Ruminococcus gnavus DSM 108212; experiment: as above
In short: as §2

Escherichia coli IAI1 [8] = experiment: fold change of Putrescine concentration vs plate DMSO controls (fold change (ratio)); higher = more amine produced, active = hit call of the paper (significant change in both replicates, either direction)
In short: as §2

[9] = tested on: Klebsiella aerogenes DSM 30053; experiment: as above
In short: as §2

Escherichia coli IAI1 [10] = experiment: fold change of Cadaverine concentration vs plate DMSO controls (fold change (ratio)); higher = more amine produced, active = hit call of the paper (significant change in both replicates, either direction)
In short: as §2

[11] = tested on: Klebsiella aerogenes DSM 30053; experiment: as above
In short: as §2

[12] = tested on: Ruminococcus gnavus DSM 108212; experiment: fold change of 2-Phenylethylamine concentration vs plate DMSO controls (fold change (ratio)); higher = more amine produced, active = hit call of the paper (significant change in both replicates, either direction)
In short: as §2

SMILES | growth [1] | growth (Escherichia coli IAI1 [2]) | growth [3] | growth [4] | fold change of Histamine concentration [5] | fold change of Tryptamine concentration [6] | fold change of Tryptamine concentration [7] | fold change of Putrescine concentration (Escherichia coli IAI1 [8]) | fold change of Putrescine concentration [9] | fold change of Cadaverine concentration (Escherichia coli IAI1 [10]) | fold change of Cadaverine concentration [11] | fold change of 2-Phenylethylamine concentration [12]
C[C@]12CC[C@H](O)C[C@H]1CC[C@@H]1[C@@H]2C[C@@H](O)[C@]2(C)[C@@H](C3=CC(=O)OC3)CC[C@]12O [Digoxigenin] | 0.957 | 1.07 | 1.03 | 0.974 | 0.938 (inactive) | 1.04 (inactive) | 1.12 (inactive) | 1.04 (inactive) | 0.964 (inactive) | 1.01 (inactive) | 1.01 (inactive) | 1.12 (inactive)
Cc1cc(C(C#N)c2ccc(Cl)cc2)c(Cl)cc1NC(=O)c1cc(I)cc(I)c1O (configuration not stated) | 0 | 0.947 | 1 | 0.156 | 1.07 (inactive) | 0.0183 (active) | 0.104 (active) | 1.07 (inactive) | 1.03 (inactive) | 1.29 (active) | 1.01 (inactive) | 0.11 (active)
CO/N=C(/C(=O)OC)c1ccccc1CO/N=C(\C)c1cccc(C(F)(F)F)c1 | 0.917 | 1.01 | 0.98 | 1.1 | 1.02 (inactive) | 0.956 (inactive) | 0.991 (inactive) | 0.982 (inactive) | 0.987 (inactive) | 0.95 (inactive) | 1.02 (inactive) | 0.951 (inactive)
COCC(=O)N(c1c(C)cccc1C)[C@H](C)C(=O)OC | 0.945 | 1.01 | 1.03 | 0.974 | 1 (inactive) | 1.01 (inactive) | 1.02 (inactive) | 1.02 (inactive) | 0.996 (inactive) | 0.99 (inactive) | 1.01 (inactive) | 1.05 (inactive)
Cc1cc(C(F)(C(F)(F)F)C(F)(F)F)ccc1NC(=O)c1cccc(I)c1C(=O)NC(C)(C)CS(C)(=O)=O | 1.23 | 0.991 | 1.02 | 0.917 | 1 (inactive) | 0.921 (inactive) | 0.939 (inactive) | 0.989 (inactive) | 1 (inactive) | 1 (inactive) | 0.987 (inactive) | 0.908 (inactive)
NC(=O)OCCCc1ccccc1 [Phenprobamate] | 0.892 | 0.995 | 0.992 | 0.943 | 0.97 (inactive) | 0.987 (inactive) | 0.96 (inactive) | 1.34 (inactive) | 0.99 (inactive) | 0.952 (inactive) | 0.984 (inactive) | 0.943 (inactive)
COc1cccc(C(=O)NN(C(=O)c2cc(C)cc(C)c2)C(C)(C)C)c1C | 0.988 | 1.01 | 1.01 | 1.17 | 0.994 (inactive) | 0.948 (inactive) | 0.932 (inactive) | 1.03 (inactive) | 0.983 (inactive) | 0.968 (inactive) | 0.986 (inactive) | 0.92 (inactive)
N#Cc1cc(Br)c(O)c(Br)c1 | 0.976 | 0.821 | 0.928 | 0.963 | 1.02 (inactive) | 0.955 (inactive) | 1.02 (inactive) | 1.23 (inactive) | 0.978 (inactive) | 1.29 (active) | 0.978 (inactive) | 1.01 (inactive)
C[C@@H]1CN([C@H]2CC[C@](C#N)(c3ccc(F)cc3)CC2)CC[C@]1(C(=O)O)c1ccccc1 [Levocabastine hydrochloride] | 1.17 | 1.09 | 1.02 | 1.07 | 1.03 (inactive) | 1.04 (inactive) | 1 (inactive) | 1.02 (inactive) | 1 (inactive) | 0.916 (inactive) | 0.999 (inactive) | 0.949 (inactive)
COCC(C)N(C(=O)CCl)c1c(C)csc1C (configuration not stated) | 1.06 | 1.02 | 1.03 | 0.986 | 0.989 (inactive) | 1.02 (inactive) | 0.991 (inactive) | 1.01 (inactive) | 1.01 (inactive) | 0.953 (inactive) | 1.04 (inactive) | 0.941 (inactive)
CO/C=C(/C(=O)OC)c1ccccc1Oc1cc(Oc2ccccc2C#N)ncn1 | 0.938 | 0.996 | 1.01 | 0.966 | 0.996 (inactive) | 1.02 (inactive) | 1.01 (inactive) | 1.04 (inactive) | 0.994 (inactive) | 0.962 (inactive) | 0.992 (inactive) | 1.01 (inactive)
CC1(C)C(C=C(Cl)Cl)C1C(=O)OC(C#N)c1cccc(Oc2ccccc2)c1 (mixture of isomers) | 1.13 | 1.01 | 0.982 | 1.04 | 1.02 (inactive) | 0.975 (inactive) | 1.02 (inactive) | 0.971 (inactive) | 1.02 (inactive) | 0.994 (inactive) | 1.01 (inactive) | 1 (inactive)
Cc1nc(N(C)C)nc(OC(=O)N(C)C)c1C | 1.02 | 1 | 0.963 | 1.06 | 1.01 (inactive) | 1.12 (inactive) | 0.985 (inactive) | 0.905 (inactive) | 1 (inactive) | 1.02 (inactive) | 1 (inactive) | 0.945 (inactive)
CCNc1nc(Cl)nc(NC(C)C)n1 | 1.02 | 1.02 | 1 | 1.06 | 1.03 (inactive) | 0.98 (inactive) | 1.06 (inactive) | 0.961 (inactive) | 0.971 (inactive) | 0.849 (inactive) | 1 (inactive) | 1.1 (inactive)
CCC(CC)Nc1c([N+](=O)[O-])cc(C)c(C)c1[N+](=O)[O-] | 1.11 | 1.01 | 0.983 | 1.02 | 1.07 (inactive) | 1.04 (inactive) | 0.998 (inactive) | 0.991 (inactive) | 1.01 (inactive) | 1.01 (inactive) | 0.992 (inactive) | 1.01 (inactive)
C=C1C[C@@H]2[C@H](CC[C@]3(C)C(=O)CC[C@@H]23)[C@@]2(C)C=CC(=O)C=C12 [Exemestane] | 0.934 | 1 | 1.03 | 1.07 | 0.984 (inactive) | 1.07 (inactive) | 1.03 (inactive) | 1.05 (inactive) | 0.981 (inactive) | 0.996 (inactive) | 1 (inactive) | 1.02 (inactive)
CC(C)(C)C(O)C(Oc1ccc(Cl)cc1)n1cncn1 (configuration not stated) | 0.989 | 1.11 | 0.994 | 0.928 | 0.993 (inactive) | 0.962 (inactive) | 0.998 (inactive) | 1.08 (inactive) | 0.999 (inactive) | 0.937 (inactive) | 1 (inactive) | 0.975 (inactive)
c1ccc2c(c1)cc1ccc3cccc4ccc2c1c34 [Benzo[a]pyrene] | 0.972 | 1.03 | 1.06 | 1.01 | 0.948 (inactive) | 1.03 (inactive) | 1.01 (inactive) | 0.977 (inactive) | 1.01 (inactive) | 1 (inactive) | 1 (inactive) | 1.04 (inactive)
CNCC(O)c1ccc(O)cc1 (configuration not stated) [Synephrine] | 1.04 | 1.09 | 1.01 | 0.887 | 1.02 (inactive) | 0.997 (inactive) | 1.05 (inactive) | 1.11 (inactive) | 0.982 (inactive) | 0.997 (inactive) | 0.989 (inactive) | 1.09 (inactive)
COc1ccc(C(=CC(=O)N2CCOCC2)c2ccc(Cl)cc2)cc1OC (mixture of isomers) | 1.18 | 1.01 | 1.01 | 0.966 | 1.01 (inactive) | 1.11 (inactive) | 1.08 (inactive) | 0.946 (inactive) | 0.965 (inactive) | 0.929 (inactive) | 1.06 (inactive) | 1.09 (inactive)
C1=Cc2cccc3cccc1c23 [Acenaphthylene] | 0.849 | 1.03 | 0.96 | 1.15 | 1.02 (inactive) | 0.962 (inactive) | 0.991 (inactive) | 1.02 (inactive) | 1 (inactive) | 1.02 (inactive) | 0.985 (inactive) | 0.996 (inactive)
CC[C@@H](C(=O)[C@@H](C)[C@@H](O)[C@H](C)[C@@H]1O[C@@H]([C@@H](CC)C(=O)O)CC[C@@H]1C)[C@H]1O[C@]2(C=C[C@@H](O)[C@]3(CC[C@@](C)([C@H]4CC[C@](O)(CC)[C@H](C)O4)O3)O2)[C@H](C)C[C@@H]1C [Salinomycin sodium] | 0.000863 | 1.01 | 0.976 | 0.156 | 1.02 (inactive) | 0.0211 (active) | 0.152 (active) | 0.929 (inactive) | 0.993 (inactive) | 1.01 (inactive) | 0.996 (inactive) | 0.177 (active)
C[C@H](N)[C@H](O)c1ccc(O)c(O)c1 [Levonordefrin] | 1.11 | 0.971 | 1 | 0.976 | 0.953 (inactive) | 1.04 (inactive) | 1.07 (inactive) | 0.904 (inactive) | 0.981 (inactive) | 0.962 (inactive) | 1.01 (inactive) | 1.14 (inactive)
CCOP(=S)(OCC)Oc1cc(C)nc(C(C)C)n1 | 0.996 | 1.01 | 0.998 | 1.15 | 1.04 (inactive) | 1.03 (inactive) | 0.997 (inactive) | 1 (inactive) | 1 (inactive) | 1.01 (inactive) | 1 (inactive) | 1 (inactive)
CN1CCN(C(=O)OC2c3nccnc3C(=O)N2c2ccc(Cl)cn2)CC1 (configuration not stated) [Zopiclone] | 1.13 | 0.987 | 0.952 | 0.842 | 1.03 (inactive) | 1.02 (inactive) | 0.989 (inactive) | 0.98 (inactive) | 1.02 (inactive) | 0.979 (inactive) | 0.99 (inactive) | 0.988 (inactive)
C#C[C@]1(O)C=C[C@H]2[C@@H]3CCC4=CC(=O)CC[C@@H]4[C@H]3CC[C@@]21CC [Gestodene] | 1.16 | 1.02 | 1 | 0.924 | 1 (inactive) | 1.03 (inactive) | 1.01 (inactive) | 1.02 (inactive) | 0.993 (inactive) | 0.995 (inactive) | 0.988 (inactive) | 0.977 (inactive)

From the supplement of paper PMC12494721
